Assay results: PubChem BioAssay AID1159580 (chemical genetic matrix, 2015)
Screen size: about 5,500 compounds; about 2,000 (36%) were called active. Not shown: some 18% with an inconclusive outcome. Rule as the data show it: active = normalized growth mostly below about 0.91 (no sharp cut-off); inconclusive = no clear call, values can overlap the other calls; inactive = mostly above about 0.92. Some of the results follow.

Assay: chemical genetic growth profiling, strain panel (AID 1159580);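 also: tested at 20 µM; growth read once vehicle control cultures reached saturation at 30 °C; 1 = growth at the plate median or of vehicle wells; lower values mean less growth of the strain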
Conditions: growth OD

Measured: normalized growth

C[C@]12CCC3C(CC[C@H]4C[C@@H](Cl)CC[C@]34C)C1CCC2=O (stereo partly drawn)
inactive: S. cerevisiae deletion strains, locus YBR021W, strain FUR4, active compounds read low 0.947 | S. cerevisiae deletion strains, locus YBR229C, strain ROT2, active compounds read low 1.03 | S. cerevisiae deletion strains, locus YCL029C, strain bik1, active compounds read low 0.968 | S. cerevisiae deletion strains, locus YDL035C, strain GPR1, active compounds read low 0.921 | S. cerevisiae deletion strains, locus YDL074C, strain BRE1, active compounds read low 0.87 | S. cerevisiae deletion strains, locus YDL101C, strain DUN1, active compounds read low 0.997 | S. cerevisiae deletion strains, locus YDL134C, strain PPH21, active compounds read low 0.977 | S. cerevisiae deletion strains, locus YDL185W, strain tfp1, active compounds read low 1.02 | S. cerevisiae deletion strains, locus YDL192W, strain arf1, active compounds read low 0.956 | S. cerevisiae deletion strains, locus YDR101C, strain arx1, active compounds read low 1.01 | S. cerevisiae deletion strains, locus YDR150W, strain NUM1, active compounds read low 1.01 | S. cerevisiae deletion strains, locus YDR162C, strain NBP2, active compounds read low 0.885 | S. cerevisiae deletion strains, locus YDR318W, strain mcm21, active compounds read low 0.981 | S. cerevisiae deletion strains, locus YDR388W, active compounds read low 1.02 | S. cerevisiae deletion strains, locus YDR502C, strain sam2, active compounds read low 0.988 | S. cerevisiae deletion strains, locus YER110C, active compounds read low 1.02 | S. cerevisiae deletion strains, locus YER155C, strain BEM2, active compounds read low 1.02 | S. cerevisiae deletion strains, locus YER167W, strain BCK2, active compounds read low 0.983 | S. cerevisiae deletion strains, locus YGL078C, strain dbp3, active compounds read low 0.99 | S. cerevisiae deletion strains, locus YGL086W, strain mad1, active compounds read low 0.959 | S. cerevisiae deletion strains, locus YGL248W, strain PDE1, active compounds read low 0.972 | S. cerevisiae deletion strains, locus YGR078C, strain PAC10, active compounds read low 0.951 | S. cerevisiae deletion strains, locus YGR135W, strain pre9, active compounds read low 0.997 | S. cerevisiae deletion strains, locus YGR252W, strain gcn5, active compounds read low 0.993 | S. cerevisiae deletion strains, locus YHR030C, strain SLT2, active compounds read low 1.02 | S. cerevisiae deletion strains, locus YHR079C, strain IRE1 (second series), active compounds read low 1.02 | S. cerevisiae deletion strains, locus YHR094C, strain hxt1, active compounds read low 1.02 | S. cerevisiae deletion strains, locus YHR129C, strain ARP1, active compounds read low 0.987 | S. cerevisiae deletion strains, locus YHR200W, strain rpn10, active compounds read low 0.951 | S. cerevisiae deletion strains, locus YIL066C, strain RNR3, active compounds read low 0.957 | S. cerevisiae deletion strains, locus YIL073C, strain SPO22, active compounds read low 1.05 | S. cerevisiae deletion strains, locus YIL125W, strain kgd1, active compounds read low 1 | S. cerevisiae deletion strains, locus YIR030C, strain dcg1, active compounds read low 1.02 | S. cerevisiae deletion strains, locus YJL095W, strain BCK1, active compounds read low 0.952 | S. cerevisiae deletion strains, locus YJL134W, strain LCB3, active compounds read low 1.02 | S. cerevisiae deletion strains, locus YJL168C, strain set2, active compounds read low 1.04 | S. cerevisiae deletion strains, locus YJL187C, strain SWE1 (second series), active compounds read low 0.993 | S. cerevisiae deletion strains, locus YJR043C, strain POL32, active compounds read low 0.925 | S. cerevisiae deletion strains, locus YKL009W, strain mrt4, active compounds read low 1.02 | S. cerevisiae deletion strains, locus YKL068W, active compounds read low 1.01 | S. cerevisiae deletion strains, locus YKL085W, strain MDH1 (second series), active compounds read low 0.998 | S. cerevisiae deletion strains, locus YKL085W, strain MDH1, active compounds read low 0.998 | S. cerevisiae deletion strains, locus YKR001C, strain vps1, active compounds read low 0.937 | S. cerevisiae deletion strains, locus YLR039C, strain RIC1, active compounds read low 0.769 | S. cerevisiae deletion strains, locus YLR058C, strain SHM2, active compounds read low 0.984 | S. cerevisiae deletion strains, locus YLR102C, strain apc9, active compounds read low 1.01 | S. cerevisiae deletion strains, locus YLR268W, strain sec22, active compounds read low 0.982 | S. cerevisiae deletion strains, locus YLR330W, strain CHS5, active compounds read low 0.987 | S. cerevisiae deletion strains, locus YLR371W, strain rom2, active compounds read low 0.99 | S. cerevisiae deletion strains, locus YLR418C, strain cdc73, active compounds read low 0.849 | S. cerevisiae deletion strains, locus YML016C, strain PPZ1, active compounds read low 1.01 | S. cerevisiae deletion strains, locus YML032C, strain rad52, active compounds read low 0.993 | S. cerevisiae deletion strains, locus YML124C, strain tub3, active compounds read low 1.02 | S. cerevisiae deletion strains, locus YMR078C, strain ctf18, active compounds read low 1.03 | S. cerevisiae deletion strains, locus YMR223W, strain ubp8, active compounds read low 0.999 | S. cerevisiae deletion strains, locus YMR307W, strain GAS1, active compounds read low 1.06 | S. cerevisiae deletion strains, locus YNL067W, strain RPL9B, active compounds read low 0.986 | S. cerevisiae deletion strains, locus YNL233W, strain BNI4, active compounds read low 0.969 | S. cerevisiae deletion strains, locus YNL250W, strain rad50, active compounds read low 1.03 | S. cerevisiae deletion strains, locus YNL271C, strain bni1, active compounds read low 1.01 | S. cerevisiae deletion strains, locus YNL298W, strain CLA4, active compounds read low 0.967 | S. cerevisiae deletion strains, locus YNR052C, strain pop2, active compounds read low 0.976 | S. cerevisiae deletion strains, locus YOL006C, strain TOP1, active compounds read low 0.863 | S. cerevisiae deletion strains, locus YOL012C, strain htz1 0.88 | S. cerevisiae deletion strains, locus YOL147C, strain pex11, active compounds read low 0.972 | S. cerevisiae deletion strains, locus YOR061W, strain CKA2, active compounds read low 1.02 | S. cerevisiae deletion strains, locus YOR069W, strain VPS5, active compounds read low 1.01 | S. cerevisiae deletion strains, locus YOR136W, strain idh2, active compounds read low 1 | S. cerevisiae deletion strains, locus YOR144C, strain elg1, active compounds read low 1.01 | S. cerevisiae deletion strains, locus YOR316C, strain cot1, active compounds read low 1.02 | S. cerevisiae deletion strains, locus YPR119W, strain clb2, active compounds read low 1.03 | S. cerevisiae deletion strains, locus YPR141C, strain kar3, active compounds read low 1.03 | S. cerevisiae deletion strains, locus YPR163C, strain tif3, active compounds read low 0.969 | S. cerevisiae deletion strains, locus YPR167C, strain met16, active compounds read low 0.996 | S. cerevisiae deletion strains, strain wtn01, active compounds read low 0.967 | S. cerevisiae strains, strain wild type, active compounds read low 0.909
active: S. cerevisiae deletion strains, locus YNL307C, strain MCK1, active compounds read low 0.888 | S. cerevisiae deletion strains, locus YOR184W, strain ser1, active compounds read low 0.733
